# Compounds with a hit are over-represented: about 2.9% of the library has one in this group of screens.
# H9c2 TAG inh: inhibitors of triacylglycerol accumulation, primary screen, cell-based, uHTS, fluorescence, H9c2; hit rate 0.66% among 230,000; H9c2 cells, Nile Red lipid (TAG) fluorescence; cells loaded with 200 µM oleic acid; AID 651582, 2012; inhibition, % at 12.5 µM;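 active = pattern-corrected inhibition of lipid staining of at least 50% with the nuclear-stain viability signal not falling by more than 50%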;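 note: 0% = DMSO wells and 100% = triacsin C control wells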
# A3A deaminase: APOBEC3A ssDNA deaminase inhibitors, primary screen, selectivity assay for APOBEC3G inhibitor project, biochemical, FAM/TAMRA oligo cleavage fluorescence | inhibition, % at 20 µM | recombinant A3A, FAM/TAMRA ssDNA deamination fluorescence | hit rate 0.41% among 330,000 | DNA dC->dU-editing enzyme APOBEC-3A (Homo sapiens), P31941;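 active = at least 40% inhibition at 20 µM here, with at most 30% in a related deaminase screen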;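 note: plate controls were A3A with DMSO for no effect and wells lacking A3A enzyme for full effect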
# Target sequence (P31941 whole entry, looked up): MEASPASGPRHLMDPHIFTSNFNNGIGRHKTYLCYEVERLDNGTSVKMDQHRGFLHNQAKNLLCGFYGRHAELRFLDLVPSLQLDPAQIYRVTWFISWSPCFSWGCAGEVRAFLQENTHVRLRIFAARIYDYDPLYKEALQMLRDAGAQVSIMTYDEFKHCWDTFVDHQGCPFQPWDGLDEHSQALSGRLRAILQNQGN
# PfG6PD inh: PfG6PD enzyme inhibitors, primary screen, biochemical, fluorescence intensity, uHTS; PfGluPho enzyme, NADPH resazurin-diaphorase fluorescence; inhibition, % at 20 µM; glucose-6-phosphate dehydrogenase-6-phosphogluconolactonase (Plasmodium falciparum 3D7); hit rate 0.78% among 350,000;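 active = inhibition reaching at least a set limit at 20 µM in the primary screen, cut at about 59% in these data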;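 note: 0% = DMSO wells with substrate and 100% = DMSO wells lacking glucose-6-phosphate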
# A3G deaminase: APOBEC3G DNA deaminase inhibitors, primary screen, biochemical, fluorescence, single-stranded DNA substrate, uHTS; DNA dC->dU-editing enzyme APOBEC-3G (Homo sapiens), Q9HC16; recombinant A3G, ssDNA deamination FAM/TAMRA fluorescence; inhibition, % at 20 µM; hit rate 0.28% among 330,000; AID 493012, 2011;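 active = inhibition of at least 40% at 20 µM, with no more than 30% in the related APOBEC3A deaminase screen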;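 note: plate controls were DMSO wells with A3G for no effect and wells lacking A3G enzyme for full effect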
# Target sequence (Q9HC16 whole entry, looked up): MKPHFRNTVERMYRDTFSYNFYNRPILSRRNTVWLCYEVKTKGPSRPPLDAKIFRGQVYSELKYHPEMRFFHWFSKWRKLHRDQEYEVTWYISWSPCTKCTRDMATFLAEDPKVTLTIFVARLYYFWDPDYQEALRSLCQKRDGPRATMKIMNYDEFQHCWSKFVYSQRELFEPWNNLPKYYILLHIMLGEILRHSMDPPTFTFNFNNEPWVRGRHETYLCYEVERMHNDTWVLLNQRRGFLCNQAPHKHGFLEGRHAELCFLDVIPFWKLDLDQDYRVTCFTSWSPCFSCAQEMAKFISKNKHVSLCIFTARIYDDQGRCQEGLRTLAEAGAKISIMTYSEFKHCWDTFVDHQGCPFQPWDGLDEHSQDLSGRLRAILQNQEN
# H9c2 protect: cardioprotection against H2O2-induced cell death, primary screen, uHTS, H9c2 cells, ATPLite luminescence | AID 588492, 2011 | protection from H2O2 cell death, % at 20 µM | hit rate 0.63% among 360,000 | H9c2 cardiomyocytes, H2O2 injury protection, 2 h;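 active = compounds giving at least 50% protection of heart cells from peroxide-induced death in the single-dose screen, raw or plate-pattern-corrected value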;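 note: 0% = DMSO wells with peroxide and 100% = DMSO wells without peroxide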
# NadD inh: inhibitors of S. aureus NadD, primary screen, biochemical, colorimetric, uHTS; AID 602399, 2012; purified NadD enzyme, colorimetric absorbance read-out; inhibition, % at 20 µM; hit rate 0.78% among 360,000; in the data active = inhibition above about 26%
# PfG6PD confirm: PfG6PD inhibitors, hit retest, confirmation, biochemical, fluorescence intensity, single concentration | AID 504753, 2011 | recombinant PfGluPho, NADPH-diaphorase-resazurin fluorescence | hit rate 34% among 2,400 | inhibition, % at 20 µM | shares compounds with PfG6PD inh;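 active = inhibition of at least 50% at 20 µM in any single replicate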;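 note: 0% = DMSO with substrate and 100% = DMSO lacking glucose-6-phosphate substrate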
# Diaphorase 10uM: diaphorase inhibitors and chemical oxidizers, confirmation, counter-screen for P. falciparum G6PD inhibitor project, biochemical, fluorescence intensity, 10 µM NADPH | hit rate 39% among 820 | shares compounds with PfG6PD inh | inhibition, % at 20 µM | diaphorase-coupled resazurin reduction, NADPH 10 uM;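 active = average inhibition reaching 50% or more with the compound at 20 µM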;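 note: resorufin red fluorescence formed as diaphorase reduces resazurin using NADPH; 0% = DMSO with enzyme and 100% = DMSO without enzyme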
# Diaphorase 30uM: diaphorase inhibitors and chemical oxidizers, confirmation, counter-screen for P. falciparum G6PD inhibitor project, biochemical, fluorescence intensity, 30 µM NADPH. shares compounds with PfG6PD inh. Diaphorase/resazurin coupled assay, resorufin fluorescence. inhibition, % at 20 µM. hit rate 29% among 820. AID 504863, 2011;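 active = inhibition averaging 50% or more, tested at 20 µM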;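 note: 0% = DMSO with enzyme and 100% = DMSO wells lacking diaphorase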
# The depositor's hits bear a star; / = no result given.
SMILES,H9c2 TAG inh,A3A deaminase,PfG6PD inh,A3G deaminase,H9c2 protect,NadD inh,PfG6PD confirm,others
O=C(Nc1cccc(F)c1)c1ccc(Cn2cc([N+](=O)[O-])cn2)o1,-34,2,-7,1,-11,1,/,
CCCCN(CCCC)Cc1cc(=O)oc2cc(OC)c(Cl)cc12,/,/,/,/,1,5,/,
NS(=O)(=O)c1cccnc1Nc1cccc(Cl)c1Cl,-6,-5,62*,-6,-9,2,13,
CCOc1cccc(-c2c(C(=O)N/N=C/c3ccc(C)s3)nnn2-c2nonc2N)c1,/,4,67*,8,11,14,40,
CN(CCc1ccccc1)C(=O)c1ccc(NC(=O)Cc2cccc(NC(=O)C3CCN(C(=O)c4ccccc4)CC3)c2)cc1,5,/,-8,/,-6,6,/,
Clc1cccc(Nc2ncnc3c2cnn3-c2ccccc2)c1,11,-3,83*,-9,-32,2,-9,
CC(=O)Nc1cc2c(cc1[N+](=O)[O-])-c1ccccc1C2O (stereo unspecified),23,/,81*,/,16,4,83*,Diaphorase 10uM=34;Diaphorase 30uM=6
O=C(NC1CCCC1)c1cc2c(ccc3ccccc32)o1,-2,2,72*,4,-12,2,20,
CN(C(=S)Nc1cccnc1)c1ccc(O)cc1,-12,/,67*,/,4,3,2,
Cc1ccc(Cc2c(-c3ccc(Br)cc3)nc3ccc(Br)cn23)cc1,4,/,67*,/,-17,14,-9,
CC12CCC3C(CCC4CC(O)CCC43C)C1CC(=O)C2 (stereo unspecified),-9,/,/,/,17,-3,/,
CCc1c(C)nc2c(Br)cccc2c1SCCC#N,-1,-4,59*,-3,-3,0,-5,
CC1=NN(c2nc(-c3ccccc3)cs2)C(=O)C1N=Nc1ccccc1 (stereo unspecified),5,5,8,4,47,12,/,
CC(=O)NCCc1ccc(C(=O)COC(=O)C2CCCCC2)cc1,-3,-2,0,-6,-14,1,/,
COc1cccc(-c2c(C(=O)N/N=C/c3ccc(C)s3)nnn2-c2nonc2N)c1,/,-4,98*,-8,4,4,50*,Diaphorase 10uM=65*;Diaphorase 30uM=42
CCOC(=O)c1nc(NCc2ccccc2)sc1C,/,-4,68*,21,-2,6,26,
Cc1nn(C)c(Sc2ccccc2N)c1[N+](=O)[O-],/,-5,64*,6,15,1,15,
COc1ccccc1C(=O)Nc1ccc(-c2nnn(CC(=O)NCc3ccco3)n2)cc1,21,6,3,-3,-7,9,/,
COCCN(C(=S)Nc1c(C)cc(C)cc1C)C(C)c1cccnc1 (stereo unspecified),/,-2,69*,36,0,0,30,
COc1ccc(OC)c(-c2csc(NC(=O)COC(=O)C3CCC3)n2)c1,7,21,14,-1,7,1,/,
O=C(Cn1ccc(=O)[nH]c1=O)NCCO,1,2,-11,-12,-1,0,/,
CCCc1nnc(NC(=O)c2cccc(OC)c2)s1,/,3,63*,-1,7,-6,15,
CCOC(=O)C1CCCN(C(=O)Cc2ccc(OC)c(OC)c2)CC1 (stereo unspecified),-27,/,/,/,-12,2,/,
CC(C)Cc1c2c([nH]c(=S)c1C#N)CCCC2,-12,0,70*,2,2,1,37,
Cc1ccc2[nH]c(O)c(N=NC(=O)C(C)n3cnc4ccccc4c3=O)c2c1 (stereo unspecified),6,1,68*,3,1,5,50*,Diaphorase 10uM=68*;Diaphorase 30uM=55*
SMILES,H9c2 TAG inh,A3A deaminase,PfG6PD inh,A3G deaminase,H9c2 protect,NadD inh,PfG6PD confirm,others
ClC(Cl)(c1nnnn1-c1ccccc1)c1nnnn1-c1ccccc1,/,/,88*,/,-12,4,78*,Diaphorase 10uM=-8;Diaphorase 30uM=-6
N#CC1=C2SCN(c3ccccc3)CN2C(=O)CC1c1ccccc1Cl (stereo unspecified),0,-1,74*,57*,5,8,13,
O=C1Nc2ccccc2N=C(c2ccccc2)c2ccccc21,-11,0,-11,-5,3,-3,/,
O=C(NN=C1CCN(Cc2ccccc2)CC1)c1ccccc1O,9,-3,-6,-8,10,-1,/,
O=[N+]([O-])c1ccc(C=Nc2cccc3ccccc23)s1,5,-6,71*,-4,-14,0,18,
CC[n+]1ccc(C(=O)NCc2ccccc2)cc1,15,0,-6,-4,17,-3,/,
COc1ccc(NC(=O)Cc2ccccc2)cn1,-18,3,-2,0,0,0,/,
CCN1C(=O)[C@H]2[C@@H](c3ccc(C)cc3)N[C@]3(CCCN(CCC(C)C)C3=O)[C@H]2C1=O,-6,/,-4,/,-7,3,/,
CCc1nnc(NC(=O)CSc2nccn2-c2cccc(C)c2)s1,5,-3,-5,-3,5,-5,/,
COc1ccc(C(=O)c2c(C(F)(F)F)oc3c2C(=O)c2ccccc2C3=O)cc1OC,135,1,80*,1,-21,6,53*,Diaphorase 10uM=44;Diaphorase 30uM=52*
O=C(CCCC(=O)NN=Cc1ccccc1Cl)NN=Cc1ccccc1Cl,0,/,86*,/,14,5,42,

# Screening data (PubChem)
